# Data as given in the supplement of paper PMC6555819.
# Assays:
# Experiment in all cases: PBM binding z-score (relative to random genomic background probes); higher = stronger binding; sequences stand for … in GC…GCGATTGACAGCGTAGAATGAAGG
# [1] = tested on: PPARg:RXRa DBDmut IVT, anti-RXR (DBD mutation: RXRa K156A/R161A, NR concentration 270 nM, RXRa partner concentration 90 nM)
# Method in brief: (§1)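 On custom Agilent 4×180K arrays, double-stranded probes with 34-nt variable regions carried direct-repeat seeds, single-nucleotide variants, half-site ablations or random human genomic background. Ligand-free nuclear receptor dimers were applied for 1 h, and binding was read with antibodies against each partner (one per run). Binding z-scores come from regression-normalized fluorescence, with the random background probes as reference.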
# [2] = tested on: PPARg:RXRa IVT, anti-PPARg (NR concentration 270 nM, RXRa partner concentration 90 nM)
# Method in brief: as §1
# [3] = tested on: PPARg DBDmut:RXRa IVT, anti-PPARg (DBD mutation: PPARg1 K132A/R137A, NR concentration 270 nM, RXRa partner concentration 90 nM)
# Method in brief: as §1
# [4] = tested on: PPARg DBDmut IVT, anti-PPARg (DBD mutation: PPARg1 K132A/R137A, NR concentration 270 nM)
# Method in brief: as §1
# [5] = tested on: PPARg homodimer (NR concentration 180 nM)
# Method in brief: as §1
# [6] = tested on: PXR:RXRa (NR concentration 270 nM, RXRa partner concentration 90 nM)
# Method in brief: as §1
# [7] = tested on: PXR homodimer (NR concentration 270 nM)
# Method in brief: as §1
# [8] = tested on: RARa:RXR (NR concentration 270 nM, RXRa partner concentration 90 nM)
# Method in brief: as §1
# [9] = tested on: RARa homodimer (NR concentration 270 nM)
# Method in brief: as §1
# [10] = tested on: RARb:RXRa (NR concentration 270 nM, RXRa partner concentration 90 nM)
# Method in brief: as §1
# [11] = tested on: RARb homodimer (NR concentration 270 nM)
# Method in brief: as §1
# [12] = tested on: RARg:RXRa (NR concentration 270 nM, RXRa partner concentration 90 nM)
# Method in brief: as §1
# [13] = tested on: RARg homodimer (NR concentration 270 nM)
# Method in brief: as §1
# [14] = tested on: RXRa DBDmut IVT, anti-RXR (DBD mutation: RXRa K156A/R161A, NR concentration 90 nM)
# Method in brief: as §1
# [15] = tested on: RXRa homodimer (NR concentration 180 nM)
# Method in brief: as §1
# [16] = tested on: THRa:RXRa (NR concentration 90 nM, RXRa partner concentration 90 nM)
# Method in brief: as §1
# [17] = tested on: THRa homodimer (NR concentration 90 nM)
# Method in brief: as §1
# [18] = tested on: VDR homodimer (NR concentration 270 nM)
# Method in brief: as §1
Sequence,PBM binding z-score [1],PBM binding z-score [2],PBM binding z-score [3],PBM binding z-score [4],PBM binding z-score [5],PBM binding z-score [6],PBM binding z-score [7],PBM binding z-score [8],PBM binding z-score [9],PBM binding z-score [10],PBM binding z-score [11],PBM binding z-score [12],PBM binding z-score [13],PBM binding z-score [14],PBM binding z-score [15],PBM binding z-score [16],PBM binding z-score [17],PBM binding z-score [18]
GCAGACAGGTGAAACGCAGGTAAATCAGGGTGGC,0.287,0.429,-0.773,-1.02,-0.379,-0.152,-0.443,0.514,-0.404,0.472,0.00843,0.816,-0.0582,-0.477,0.544,1.23,-0.537,-0.336
CCTAGCAGGGCAATCTGGGTCACTCAAGGCTTGA,4.48,5.72,-0.465,-0.641,0.648,1.65,-0.451,1.89,-0.799,2.06,2.36,1.56,1.89,0.252,0.981,4.24,-0.0319,-0.354
CGTCAAAGTACAAGGTAACGTAACAGAAAGCAGC,0.112,0.638,-0.0581,-0.118,0.323,-0.0227,-0.131,0.281,0.369,1.1,0.287,0.552,1.1,0.923,0.455,1.37,0.356,-0.157
ATCTCTAGGTAAAAGTTCACTGAATCCCGAGGAT,2.27,4.44,1.42,1.19,1.29,3.44,2.38,2.99,1.08,2.97,3.15,3.04,2.99,0.997,3.02,2.01,0.473,2.79
TCTAATTGGTCACGGAGGTCACACACGACGGGTA,2.78,4.04,1.67,1.69,3.37,4.81,1.7,4.76,2.23,4.2,4.68,5.01,5.18,1.55,5.28,3.73,2.75,3.23
TTACCAAGGTGAATGGTCGTTGATGCACGCCTTG,2.03,2.67,0.334,0.253,0.0353,0.0282,-0.612,0.364,0.953,1.46,0.707,0.538,0.576,-0.0991,0.73,1.47,0.775,0.132
CCTCGGAGGACAGAAGGTCTGAGCTGTCCGCTTT,0.154,-0.94,-1.16,-2.11,-0.0745,-0.674,-0.886,-0.544,-0.761,0.519,-0.106,-0.159,0.14,-0.0896,-0.825,-0.0206,-0.537,-0.369
CTCGAAAGGTCGTGCTCAGGTGGGTATACCAAAC,0.456,1.65,0.375,0.179,1.84,3.14,0.555,3.84,0.327,3.9,2.65,4.38,3.96,1.68,4.59,2.57,0.504,1.08
CTACCGAGGTGAACAAGGTCGTTGATTACTATTC,2.91,3.47,0.523,0.329,0.965,3.25,1.95,2.62,-0.15,2.19,2.25,2.19,1.74,1.74,2.4,3.6,2.43,3.13
GTACCAAGGGGAATAGGTCGTTGATGAGTAGGCG,-0.45,0.704,-0.174,-0.377,0.85,0.0913,0.00696,0.389,0.37,0.516,0.74,0.528,0.371,-0.365,0.651,0.124,-0.309,0.49
CCTAGCAGGGCAGGGTCACTCAAGCATTTCGCTT,0.873,1.78,-1.54,-0.906,1.69,2.92,-0.402,3.98,-0.114,3,3.05,3.61,3.01,0.33,4.08,2.8,0.567,1.75
AGTCAAAGTTCAGGACGTGGTAACGTAAAGCACG,-0.468,1.64,0.643,0.0633,1.68,2.15,0.643,1.86,0.703,4.15,3.13,4.04,4.85,2.76,2.67,2.37,0.614,1.49
CAAACTAGGTCAAGGACAGTGAATCTCCGCACGC,8.06,8.33,5.83,2.41,2.39,1.42,0.22,2.41,1.49,4.06,3.29,3.69,4.39,1.7,2.79,3.27,2.33,0.901
CAAACCAGGTCAAGGTCAAAGTCGGTTTGTGCCA,6.42,7.16,2.64,2.41,4.71,5.84,2.63,6.02,2.21,5.38,5.11,6.13,6.35,3.39,6.52,4.77,4.35,4.97
